Shown are actives, neighbours in structure and some others; about 11% of the full set was active somewhere.
G9a inh – G9a (human) methyltransferase inhibition; Q96KQ7; G9a H3K9 monomethylation, AlphaScreen, 2 h; Potency, µM (titrated, usually from 102 µM), actives largely listed as inhibitors; 8.8% of 350,000 active; AID 504332; further: nearly all actives have a fitted effect of over 75% in size
Target sequence (Q96KQ7 913-1193 limits assumed): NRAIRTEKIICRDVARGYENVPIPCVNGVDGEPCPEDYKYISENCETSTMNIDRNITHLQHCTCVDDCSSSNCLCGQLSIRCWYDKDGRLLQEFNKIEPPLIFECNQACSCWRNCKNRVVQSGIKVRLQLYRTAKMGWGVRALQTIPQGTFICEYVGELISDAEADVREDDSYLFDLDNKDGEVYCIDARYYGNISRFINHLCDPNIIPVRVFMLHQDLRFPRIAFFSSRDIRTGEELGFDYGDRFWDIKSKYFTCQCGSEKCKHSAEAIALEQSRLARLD
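Enzyme 20 nM + cpd, 15 min RT; add b-H3K9 pep 500 nM / SAM 20 uM; 2 h RT; anti-H3K9me1 Ab 0.5 ug/mL + SA donor / anti-rabbit acceptor beads 20 ug/mL each, 10 min; AlphaScreen read.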
Tau fibril FP – tau fibrillization inhibition (FP). P10636. 0.39% of 280,000 active. K18 P301L tau heparin fibrillization, Alexa594 FP, 6 h. Potency, µM (series often up to 57.7 µM), usual class: inhibitors. AID 1468; further: nearly all actives have a fitted effect of over 55% in size
Target sequence (P10636 561-689 P618L limits assumed): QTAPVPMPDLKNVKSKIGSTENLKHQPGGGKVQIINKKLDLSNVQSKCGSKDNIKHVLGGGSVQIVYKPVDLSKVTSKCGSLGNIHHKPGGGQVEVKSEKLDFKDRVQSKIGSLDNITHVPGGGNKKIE
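K18 P301L tau (15 uM unlabeled/0.24 uM Alexa 594-labeled, final) + compound + heparin 20 uM final; 100 mM NaOAc pH 7; 6 hr 37 C; ThT 30 uM final added, 1 hr RT; FP ex 555/em 632 nm.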
Sfp inh – blocks B. subtilis Sfp PPTase activity. Q9F4F7. Biochemical Sfp PPTase activity, qHTS. Potency, µM, hits mostly inhibitors. 3.5% of 310,000 active;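 further: the enzyme is Sfp with the accession as filed and its product quenches rhodamine fluorescence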
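Fluorescence-quenching assay with 15 nM Sfp, 5 uM rhodamine-CoA and 12.5 uM BHQ-2-labelled ybbR peptide in pH 7.6 Hepes/MgCl2 buffer. Enzyme was pre-incubated with compound for 15 min at room temperature. Rate was taken from the 30-min fluorescence change (525/598 nm).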
FBPA coupling cs – counter-screen for Giardia aldolase inhibitors: coupling enzyme system | coupling enzyme system counterscreen, AmpLite Red fluorescence | activity change, negative = inhibition, % at 58.2 µM, hits read low | 0.67% of 290,000 active; in the data active means activity change below about -30%
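Counterscreen of the coupled detection system alone, without aldolase: glyceraldehyde-3-phosphate coupling enzymes plus AmpLite Red readout. Compounds at 57.5 uM final, 10 min RT preincubation, 20 min RT reaction, fluorescence 525/598 nm.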
Tau fluor cs – counter-screen for tau fibril formation inhibitors | tau K18 P301L Alexa594 fluorescence, heparin fibrillization | Potency, µM (titrated, usually from 57.7 µM) | 0.93% of 280,000 active | AID 1463; further: nearly all actives have a fitted effect of over 55% in size
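Human K18 P301L tau (15 uM unlabeled plus 0.24 uM Alexa 594-labeled, final) in 100 mM sodium acetate pH 7 was mixed with compound and 20 uM heparin and incubated 6 hr at 37 C.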
Tau ThT inhib – inhibitors of human tau fibril formation, thioflavin T binding. AID 1460. recombinant tau K18 P301L, heparin-induced fibrillization, ThT fluorescence. Potency, µM (series often up to 57.4 µM), most hits filed as inhibitors. 2.1% of 270,000 active. P10636; further: nearly all actives have a fitted effect of over 55% in size
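Using a mix of unlabeled (15 uM) and Alexa 594-labeled (0.24 uM) tau K18 P301L, heparin-triggered fibrillization over 6 hr at 37 C was scored by ThT fluorescence.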
A number is an active result; [ ] = another dose, or the depositor's remark. Unless noted, the call rests on the fitted dose curve; in most records, active means well fitted curve in the direction sought with a large enough effect; inconclusive means small, poorly fitted or top-dose-only effect, or another doubt; inactive means no such curve, though single readings can be large; an effect the other way counts as inactive or inconclusive.

For C=CCOC(=O)N[C@@H](c1ccc(Br)cc1)C(C(C)=O)C(C)=O the results were Tau fibril FP inconclusive, Sfp inh inactive, FBPA coupling cs inactive, Tau fluor cs inactive and Tau ThT inhib inactive.
For Fc1ccc(CSc2nnc(-c3cccnc3)n2Cc2ccco2)cc1 the results were G9a inh 50µM, Tau fibril FP inactive, Sfp inh 40µM, FBPA coupling cs inactive, Tau fluor cs inactive and Tau ThT inhib inactive.
COc1cccc(-n2ccnc2SCC(=O)Nc2nc3ccc(C)cc3s2)c1 was read as G9a inh inactive, Tau fibril FP inconclusive, Tau fluor cs inactive and Tau ThT inhib inactive.
Screening COc1ccc(OCC(O)CNCCOc2ccccc2OC)c(C(C)(C)C)c1 (centres undefined) returned G9a inh inconclusive, Sfp inh inconclusive and FBPA coupling cs inactive.
Screening CC(OC(=O)c1ccc(C#N)cc1)C(=O)Nc1ccc(Cl)cn1 (centres undefined) returned G9a inh 56.2µM.
For O=C(O)COc1ccccc1C1Nc2ccccc2-c2nnc(SCc3ccc(Cl)cc3)nc2O1 (centres undefined) the results were G9a inh inconclusive, Tau fibril FP inactive, Tau fluor cs inactive and Tau ThT inhib inconclusive.
`O=C(NNC(=S)Nc1cccc(Cl)c1)c1ccccc1` gave G9a inh 35µM and Sfp inh inactive.
COc1ccc(C2CC(c3ccccc3)Oc3ccc(C(C)(C)C)cc32)cc1 (centres undefined) was read as Sfp inh inactive and FBPA coupling cs inactive.
`O=C(CCN1CCC(c2ccccc2)C1)c1cccs1` (centres undefined) gave G9a inh inconclusive, Tau fibril FP inactive, Sfp inh inactive, FBPA coupling cs inactive, Tau fluor cs inactive and Tau ThT inhib inconclusive.
O=C(COC(=O)c1ccc(Cl)s1)c1cc2ccccc2o1 was read as G9a inh inactive[12.7 µM], Tau fibril FP inactive, Sfp inh inactive, FBPA coupling cs inactive, Tau fluor cs inconclusive and Tau ThT inhib inconclusive.
For Cc1ccc(OCC(=O)NCCCNC(=O)c2ccncc2)cc1C the results were G9a inh inactive, Sfp inh inactive and FBPA coupling cs inactive.
CCOc1cc(C(=O)NCCC(=O)N2CCC3(CC2)NCCc2[nH]cnc23)cc(OCC)c1OCC was read as G9a inh inactive, Sfp inh inactive and FBPA coupling cs inactive.
`CCCCNCCOCCOc1ccc(C)cc1[N+](=O)[O-]` gave G9a inh 18µM, Tau fibril FP inactive, Sfp inh inactive, FBPA coupling cs inactive, Tau fluor cs inactive and Tau ThT inhib inactive.
`CN=c1scc(C)n1/N=C/c1ccc2c(c1)OCO2` gave G9a inh inconclusive, Tau fibril FP inactive, Sfp inh inactive, FBPA coupling cs inactive, Tau fluor cs inconclusive and Tau ThT inhib 11µM.
Screening COC(=O)CN1CC(=O)N(c2ccccc2)C1=S returned G9a inh inactive, Tau fibril FP inactive, Sfp inh inactive, FBPA coupling cs inactive, Tau fluor cs inactive and Tau ThT inhib inactive.
`COC(=O)N[C@@H](CCc1ccccc1)/C(C(=O)OC)=C(\C)NCc1ccccc1` gave Tau fibril FP inactive, Sfp inh inactive, FBPA coupling cs inactive, Tau fluor cs inactive and Tau ThT inhib inactive.
For CN(C)c1c(-c2ccccc2)cc(-c2ccccc2)[nH]c1=O the results were G9a inh 35µM, Tau fibril FP inactive, Sfp inh inactive, FBPA coupling cs inactive, Tau fluor cs inactive and Tau ThT inhib inconclusive.
Screening COc1ccccc1CNc1nc(C)c(C(C)=O)s1 returned G9a inh 11µM, Sfp inh inconclusive and FBPA coupling cs inactive.

Assay outcomes (PubChem BioAssay)
